Screening results deposited in PubChem by several laboratories.
Shown are actives, neighbours in structure and some others; about 1.2% of the full set was active somewhere.
PriA SSB inh: blocks PriA binding to SSB C-terminal tail | inhibition, % at 33 µM | AlphaScreen SSBct-PriA binding, biotinylated peptide | hit rate 0.6% among 430,000; in the data active = inhibition mostly above about 37%, no sharp cut-off; inactive = mostly below about 20%;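 note: plate controls were negative control peptide for no effect and reference peptide for full effect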
PrP 5UTR inh: suppresses PrP 5' UTR mRNA reporter expression. hit rate 0.35% among 340,000. AID 488862. cell-based PrP 5' UTR mRNA reporter, plate reader. inhibition, % (concentration not given with the values); in the data active = inhibition above about 52%; note: 0 = median of the neutral control wells
3CLpro inhibitor: SARS-CoV 3CLpro protease inhibition. P0C6X7. recombinant SARS-CoV 3CLpro, quenched FRET peptide cleavage. inhibition, % at 6 µM. hit rate 0.14% among 290,000. AID 1706; in the data active = inhibition above about 12%
BJeLR viability: BJeLR cell viability loss; BJeLR (HRASV12) viability, CellTiter-Glo ATP luminescence, 48 h; inhibition, % (no concentration beside the values); hit rate 0.17% among 300,000; AID 1554; in the data active = inhibition above about 50%
PrPC TRFRET: reduces human prion protein on the cell surface; cell surface PrPC, TR-FRET read-out; P04156; hit rate 0.43% among 370,000; AID 720596; inhibition, % at 13.8 µM; in the data active = inhibition above about 24%; note: 0% = median of the test wells and 100% = reference compound wells
Numbers without * were called inactive; . = no result shown; ! = not active in a repeat.

SMILES	PriA SSB inh	PrP 5UTR inh	3CLpro inhibitor	BJeLR viability	PrPC TRFRET
COc1ccc2nc(C)cc(NN=Cc3ccc(F)cc3)c2c1	28	.	.	.	.
O=C(NCCN1CCOCC1)C(=O)NCC1(c2cccs2)CCCC1	-18	.	.	.	.
COc1ccc(N2CCN(c3oc(-c4ccccc4OC)nc3C#N)CC2)cc1	27	-4	5	-2	.
CCCN1CCCc2cc(CCNS(=O)(=O)c3ccc(OC)c(Cl)c3)ccc21	44*	.	.	.	.
Cc1nc(C#N)c(N/N=C\c2ccccc2Br)o1	8	.	.	.	.
O=C(COC(=O)c1cccc(O)c1)Nc1nnc(-c2ccccc2)o1	43*	-2	.	-4	-4
COc1ccc(OCc2nc(C#N)c(N3CCCCCC3)o2)cc1	102*	.	.	.	.
O=C(c1cnn(-c2ccccc2)n1)N1CCN(c2cc(-n3cncn3)ncn2)CC1	-8	.	.	.	.
CC(C)(C)NC(=O)CN(Cc1cccs1)C(=O)C1COc2ccccc2O1 (stereo not given)	-16	-16	-6	2	-3
NC(=NOC(=O)COc1ccc(Br)cc1)c1ccncc1	-5	.	.	.	.
Cc1cc(N2CCN(c3ccc(C(F)(F)F)cc3[N+](=O)[O-])CC2)c2ccccc2n1	46*	-6	5	8	8
CCOCC(=O)N1CC(S(=O)(=O)CC(C)C)C1	-4	.	.	.	.
CCN(Cc1ccccc1)S(=O)(=O)c1ccc(C(=O)N(CCCN(C)C)c2nc3cc4c(cc3s2)OCCO4)cc1	47*	-21	.	-11	-23
c1ccc(N=Nc2ccc3cccccc2-3)cc1	51*	-79	.	0	1
Cn1nc(-c2ccccn2)nc2c(=O)n(C)c(=O)nc1-2	34	26	16*	22	5
O=C(CSC1=Nc2cccnc2Nc2ccccc21)N1CCN(c2ccccc2)CC1	38*	.	.	.	.
Cc1ccc2cc(CCNC(=S)NCCn3ccc4ccccc43)c(=O)[nH]c2c1	46*	.	.	.	.
CSc1cccc(C(=O)Nc2nnc(C3=COCCO3)o2)c1	-6	.	.	.	.
Cc1nnc(NC(=O)CSc2nnc(Cc3cccn3C)n2-c2cccc(C)c2C)s1	.	.	3	-7	.
O=C(Nc1cccs1)N(Cc1ccoc1)Cc1cccs1	14	.	.	.	.
CC(C)(C)c1cc[n+](C(C(=S)Nc2ccccc2F)=C([O-])c2ccc3c(c2)OCCO3)cc1	8	.	.	.	.
Cc1cccc2cccnc12	1	-27	.	.	3
COc1cc(OC)cc(C(=O)Nc2cccc(NC(=O)c3ccccc3)c2)c1	-8	-1	-5	2	1
O=[N+]([O-])c1ccc(O)c(C=NNC2=NS(=O)(=O)c3ccccc32)c1	51*	.	.	.	.
Cc1ccc(-c2nnc(NC(=O)Cc3ccc(Cl)s3)o2)c(C)c1	-8	.	.	.	.
SMILES	PriA SSB inh	PrP 5UTR inh	3CLpro inhibitor	BJeLR viability	PrPC TRFRET
N#CC1=C(N)SC(N)=C(C#N)C1c1cccc(O)c1	-11	-26	8	7	27*
C=CCOC(=O)C1=C(C)NC(=O)NC1c1ccc(Cl)cc1 (stereo not given)	102*	3	-4	1	9
COc1ccc(Cc2cc(NCc3ccccc3)c3ncn(C(C)C)c3c2)cc1	66*	10	.	.	3
CCN(CC)CCC(c1ccc(N(C)C)cc1)c1c(OC)cc(OC)c2c(-c3ccccc3)cc(=O)oc12 (stereo not given)	87*	-37	.	.	-14
CCCCCN=Cc1c(C)[nH]n(-c2nc3ccccc3s2)c1=O	-9	27	3	53*	6
c1ccc2[nH]c(CNc3nc(N4CCOCC4)nc4c3ncn4-c3ccsc3)nc2c1	.	.	.	.	12
O=C(Cl)c1cc(Cl)ccn1	83*	.	.	.	.
c1cncc(-c2n[nH]c(-c3cnccn3)n2)c1	-6	.	.	.	.
CCOC(=O)N1CCN(S(=O)(=O)c2ccc(C(=O)Nc3ccc(S(=O)(=O)Nc4nnc(CC)s4)cc3)cc2)CC1	-12	.	.	.	.
O=C(Cn1cnc2c(-c3ccccc3)csc2c1=O)Nc1cc(C(F)(F)F)ccc1Cl	-1	.	.	.	.
COc1ccc(NC(=O)C2CCCN(S(=O)(=O)c3ccc4c(c3)CCCN4C(C)=O)C2)cc1 (stereo not given)	3	-12	6	-2	2
CCOc1ccc(NC(=S)NCc2ccc3[nH]c(C)cc3c2)cc1	4	-18	3	9	11
COc1ccccc1NC(=O)NCCn1ccnc1-c1ncccn1	39*	.	.	.	.
CCN(Cc1ccccc1)S(=O)(=O)c1ccc(C(=O)N(CCCN(C)C)c2nc3ccc(F)cc3s2)cc1	37*!	6	4	2	-14
CCc1ccc(CNC(=O)c2c(O)c3cccnc3[nH]c2=O)cc1	-12	.	.	.	.
CCOC(=O)CCC(=O)NC1CC(=O)N(C)C1 (stereo not given)	-14	.	.	.	.
CC(=NNC(=O)C(c1ccccc1)c1ccccc1)c1ccccn1	-7	.	.	.	.
CC(C)n1nnc(-c2ccc(C(=O)Nc3nc(-c4ccccn4)cs3)cc2)n1	74*	.	.	.	.
Cc1csc2nc(-c3ccc(NC(=O)c4ccccc4I)cc3)cn12	18	.	.	.	.
O=c1c(Cl)nc2cc(Cl)ccc2n1CCNc1ncc(C(F)(F)F)cc1Cl	-1	0	0	88*	.
CN(Cc1cccc2cnccc12)C(=O)CCc1nnc(CCc2ccccc2)o1	0	-39	6	6	-8
COc1ccc(C)c2sc(N(Cc3ccncc3)C(=O)Cc3ccc(SC)cc3)nc12	8	.	.	.	.
O=C(Nc1nc(-c2cc(Cl)sc2Cl)cs1)c1ccc(Br)s1	44*!	-18	1	1	-4
Cc1ccc(OCc2ccc(-c3nc(C#N)c(NCCCn4ccnc4)o3)o2)cc1	60*!	.	.	.	.
COc1ccc(N2CCN(c3oc(-c4ccco4)nc3C#N)CC2)cc1	15	2	3	0	7
SMILES	PriA SSB inh	PrP 5UTR inh	3CLpro inhibitor	BJeLR viability	PrPC TRFRET
CN[C@H]1C[C@H]2O[C@@](C)([C@H]1OC)n1c3ccccc3c3c4c(c5c6ccccc6n2c5c31)C(=O)NC4	.	.	-3	107*	.
Cc1ccc(Nc2cc(C)nc3c(C)c(C)cc([N+](=O)[O-])c23)cc1	66*	.	.	.	.
CCOC(=O)c1c2c(n(C)c1COC)C(=O)C(=O)c1ccc(Br)cc1-2	.	.	0	69*	.
NC(=O)c1ccccc1OCC#CCNC(=O)Cn1cnc2ccccc21	4	.	.	.	.
COc1ccc(NC(=O)Cn2cc(C(=O)c3ccc(F)cc3)c(=O)c3cc(F)ccc32)cc1	-6	.	.	.	.
COc1ccc(C(=O)Nc2nc(-c3ccccn3)cs2)cc1OC	114*	.	.	.	.
COc1ccc(SCC2CCN(C(=O)c3cccc(N(C)C)c3)CC2)cc1	42*	.	.	.	.
O=C(CCc1ccccc1)NNC(=O)c1cccn(Cc2ccc(F)cc2)c1=O	-5	.	.	.	.
N#Cc1nc(COc2ccc(Br)cc2)oc1N1CCCC1	51*	-18	1	0	7
CC1(N2CCCCC2)C(=O)c2ccccc2C1=O	3	-16	0	5	0
Cc1cccc(NC(=O)NCc2sc3nc(-c4ccc(F)cc4)cn3c2C)c1C	-21	.	.	.	.
CC1(C)C(/C=C/C=C/C=C/C=C2\N(CCCCS(=O)(=O)O)c3ccc4ccccc4c3C2(C)C)=[N+](CCCCS(=O)(=O)[O-])c2ccc3ccccc3c21	75*	-7	.	.	.
O=C(Nc1nc(-c2ccccn2)cs1)C1CC1c1ccccc1Cl (stereo not given)	48	.	.	.	.
O=C(CCn1nc(-c2ccccc2)cc1-c1ccccc1)N/N=C\c1ccco1	20	.	.	.	.
Oc1ccc(C=NNc2ccnc3cc(Cl)ccc23)cc1O	47*	.	.	.	.
CC(C)C(=O)NNC(=O)CSc1nc(C2CCCCC2)nc2ccccc12	-11	-4	-1	3	3
CC(=O)NC(c1ccccc1)c1cc([N+](=O)[O-])c2cccnc2c1O (stereo not given)	44*	-3	-2	12	-8
CS(=O)(=O)c1cccc(-c2nnc(NC(=O)C3CC(=O)N(c4ccccc4)C3)o2)c1 (stereo not given)	20	.	.	.	.
Cc1cccnc1NCc1ccc(O)c2ncccc12	57*	-1	-3	3	-3
NC(=O)/C(=N/O)c1nc(-c2ccc(Cl)cc2)cs1	5	.	.	.	.
